Inconclusive results are not listed. The source made the active and inactive calls. The call rests on the fitted dose curve; in most records, active means well fitted curve in the direction sought with a large enough effect in the repeat runs; inconclusive means weak or mixed curves; inactive means no such curve, though single readings can be large; an effect the other way counts as inactive or inconclusive.
What was measured:
[1] = A CellTox Green Cytotoxicity Assay to monitor cytotoxicity in HEK293 cells - 40 hour (AID 1224871); further: nearly all actives have a fitted effect of over 45% in size
In short: (§1)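 Cells (HEK293, 600/well) and dye reagent are dispensed together. After 5 h at 37 C, 23 nL compound is pinned in. Plates stay at 37 C for 40 h with fluorescence read at 0h, 8h, 16h, 24h, 32h and 40h.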

[2] = qHTS RealTime-Glo MT Cell Viability Assay in HEK293 cells - 16 hour (AID 1224872); further: top concentration of the series differs between compounds; nearly all actives have a fitted effect of over 50% in size
In short: (§2)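 Tox21 10K qHTS, HEK293, 600 cells/well, RealTime-Glo reagent co-dispensed with cells; 5 h preincubation, compound by pintool, 37 C, luminescence at 0–40 h.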

[3] = qHTS RealTime-Glo MT Cell Viability Assay in HepG2 cells - 8 hour (AID 1224873); further: nearly all actives have a fitted effect of over 55% in size
In short: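 Real-time viability: cells seeded at 600 per well together with NanoLuc and cell-permeant prosubstrate, compounds added after 5 h incubation. Luminescence tracked at 0, 8, 16, 24, 32 and 40 h of exposure.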

[4] = qHTS RealTime-Glo MT Cell Viability Assay in HEK293 cells - 40 hour (AID 1224874); conditions: RealTime-Glo luminescence; max response: stronger effect = lower value; further: nearly all actives have a fitted effect of over 50% in size
In short: (§3)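 Real-time viability in HEK293: signal arises when living cells convert a prosubstrate for NanoLuc in the medium, so luminescence tracks viable cell number. Compound (23 nL, DMSO) added 5 h post-seeding; kinetic reads at 0–40 h, 37 C.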

[5] = A CellTox Green Cytotoxicity Assay to monitor cytotoxicity in HepG2 cells - 16 hour (AID 1224876); further: nearly all actives have a fitted effect of over 45% in size
In short: (§4)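 Cells and non-lytic dye reagent are dispensed together (600 HepG2 cells/well) and incubated 5 h before DMSO compound transfer. Kinetic fluorescence is then recorded in the same wells during 40 h at 37 C.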

[6] = qHTS RealTime-Glo MT Cell Viability Assay in HepG2 cells - 32 hour (AID 1224877); further: nearly all actives have a fitted effect of over 55% in size
In short: (§5)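 Cells + NanoLuc/prosubstrate dispensed (600 cells/well) → 5 h at 37 C/5% CO2 → compounds in DMSO transferred → 40 h incubation at 37 C, luminescence read at 0, 8, 16, 24, 32, 40 h.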

[7] = A CellTox Green Cytotoxicity Assay to monitor cytotoxicity in HepG2 cells - 24 hour (AID 1224878); further: nearly all actives have a fitted effect of over 45% in size
In short: as §4

[8] = A CellTox Green Cytotoxicity Assay to monitor cytotoxicity in HepG2 cells - 40 hour (AID 1224879); further: nearly all actives have a fitted effect of over 40% in size
In short: as §4

[9] = qHTS RealTime-Glo MT Cell Viability Assay in HEK293 cells - 0 hour (AID 1224880); further: top concentration of the series differs between compounds; nearly all actives have a fitted effect of over 45% in size
In short: as §3

[10] = A CellTox Green Cytotoxicity Assay to monitor cytotoxicity in HEK293 cells - 32 hour (AID 1224881); further: nearly all actives have a fitted effect of over 40% in size
In short: as §1

[11] = A CellTox Green Cytotoxicity Assay to monitor cytotoxicity in HepG2 cells - 0 hour (AID 1224882); further: nearly all actives have a fitted effect of over 35% in size
In short: as §4

[12] = A CellTox Green Cytotoxicity Assay to monitor cytotoxicity in HepG2 cells - 32 hour (AID 1224883); further: nearly all actives have a fitted effect of over 50% in size
In short: as §4

[13] = A CellTox Green Cytotoxicity Assay to monitor cytotoxicity in HEK293 cells - 8 hour (AID 1224884); further: nearly all actives have a fitted effect of over 35% in size
In short: as §1

[14] = qHTS RealTime-Glo MT Cell Viability Assay in HepG2 cells - 16 hour (AID 1224885); further: nearly all actives have a fitted effect of over 50% in size
In short: as §5

[15] = qHTS RealTime-Glo MT Cell Viability Assay in HEK293 cells - 24 hour (AID 1224886)
In short: as §2

[16] = qHTS RealTime-Glo MT Cell Viability Assay in HEK293 cells - 8 hour (AID 1224887)
In short: as §3

[17] = qHTS RealTime-Glo MT Cell Viability Assay in HepG2 cells - 0 hour (AID 1224889); further: nearly all actives have a fitted effect of over 50% in size
In short: as §5

[18] = A CellTox Green Cytotoxicity Assay to monitor cytotoxicity in HEK293 cells - 24 hour (AID 1224875)
In short: as §1

[19] = A CellTox Green Cytotoxicity Assay to monitor cytotoxicity in HEK293 cells - 16 hour (AID 1224888); further: nearly all actives have a fitted effect of over 35% in size
In short: as §1
On the % scale 0 is the no-effect control and ±100 the full control effect.

CCC(=O)OC(C)c1ccccc1 (stereo unspecified)
inactive: Potency [1] | Potency [2] | Potency [3] | max response [4] -2.17% | Potency [5] | Potency [6] | Potency [7] | Potency [8] | Potency [9] | Potency [10] | Potency [11] | Potency [12] | Potency [13] | Potency [14] | Potency [15] | Potency [16] | Potency [17]

CN1C(=O)N(C)C(O)C1O (stereo unspecified)
inactive: Potency [1] | Potency [2] | Potency [3] | max response [4] 1.97% | Potency [18] | Potency [5] | Potency [6] | Potency [7] | Potency [8] | Potency [9] | Potency [10] | Potency [11] | Potency [12] | Potency [13] | Potency [14] | Potency [15] | Potency [17]

Nc1ccc(S(=O)(=O)Nc2ccnn2-c2ccccc2)cc1
inactive: Potency [1] | activity change, negative = cytotoxicity [2] 9.13% [at 15.8 µM] | viability change, negative = cytotoxic [3] -7.88% [at 15.8 µM] | max response [4] 3.19% | activity change [18] 1.21% [at 15.8 µM, stronger effect = higher value] | cytotoxicity increase [5] 2.84% [at 15.8 µM] | activity change, negative = cytotoxic [6] 1.3% [at 15.8 µM] | cytotoxicity [7] -1.77% [at 15.8 µM] | cytotoxicity increase [8] 1.49% [at 15.8 µM] | activity change, negative = cytotoxicity [9] 3.82% [at 15.8 µM] | Potency [10] | cytotoxicity [11] 3.97% [at 15.8 µM] | cytotoxicity increase [12] 3.28% [at 15.8 µM] | cytotoxicity increase [13] 1.9% [at 15.8 µM] | activity change, negative = cytotoxic [14] -1.35% [at 15.8 µM] | activity change, negative = cytotoxicity [15] 7.4% [at 15.8 µM] | activity change, negative = cytotoxicity [16] 7.76% [at 15.8 µM] | activity change [19] 2.29% [at 15.8 µM, stronger effect = higher value] | activity change, negative = cytotoxicity [17] -1.91% [at 15.8 µM]

CCCCOCCOCCOCCCC
inactive: Potency [1] | Potency [2] | Potency [3] | max response [4] 3.79% | Potency [18] | Potency [5] | Potency [6] | Potency [7] | Potency [8] | Potency [9] | Potency [10] | Potency [12] | Potency [13] | Potency [14] | Potency [15] | Potency [19] | Potency [17]

Cc1ccc(=O)n(-c2ccccc2)c1
inactive: Potency [1] | Potency [2] | Potency [3] | max response [4] 1.08% | Potency [5] | Potency [6] | Potency [7] | Potency [8] | Potency [9] | Potency [10] | Potency [11] | Potency [12] | Potency [13] | Potency [14] | Potency [15] | Potency [16] | Potency [19] | Potency [17]

C[C@H]1C[C@@H](O)CC(C)(C)C1
inactive: Potency [2] | Potency [3] | max response [4] -10.6% | Potency [5] | Potency [6] | Potency [7] | Potency [8] | Potency [9] | Potency [11] | Potency [12] | Potency [14] | Potency [15] | Potency [17]

CC(C)NCCCC1(C(N)=O)c2ccccc2-c2ccccc21
inactive: Potency [1] | Potency [2] | Potency [3] | max response [4] -19.1% | Potency [5] | Potency [6] | Potency [7] | Potency [8] | Potency [9] | Potency [10] | Potency [11] | Potency [12] | Potency [13] | Potency [14] | Potency [15] | Potency [16] | Potency [19] | Potency [17]

C/C=C(\C)C#N
inactive: Potency [1] | Potency [2] | Potency [3] | max response [4] -3.01% | Potency [18] | Potency [5] | Potency [6] | Potency [7] | Potency [8] | Potency [9] | Potency [10] | Potency [11] | Potency [12] | Potency [13] | Potency [14] | Potency [15] | Potency [16] | Potency [19] | Potency [17]

NS(=O)(=O)c1cc(C(=O)O)cc(N2CCCC2)c1Oc1ccccc1
inactive: Potency [1] | Potency [2] | Potency [3] | max response [4] -15.6% | Potency [18] | Potency [5] | Potency [6] | Potency [7] | Potency [8] | Potency [9] | Potency [10] | Potency [11] | Potency [12] | Potency [13] | Potency [14] | Potency [15] | Potency [16] | Potency [17]
